# Measurements as given in PubChem BioAssay AID686979 (National Center for Advancing Translational Sciences (NCATS), 2013).
# “And” between values parts separate entries of the source, which are not always exact repeats. Equal entries are not always repeated. Among all 420,000 compounds or so, about 50,000 (12%) were called active. Not shown: some 26% with an inconclusive outcome. Many of the other results were omitted from the sample, so actives are more common in it than they were. Values without a mark were called inactive. Calls follow the shape of the dose curve; as a rule, active = well fitted inhibition curve with a large enough effect; inconclusive = small, poorly fitted or top-dose-only effect; inactive = flat fitted curve, though single readings scatter.
# Test: qHTS for Inhibitors of human tyrosyl-DNA phosphodiesterase 1 (TDP1): qHTS in cells in presence of CPT; also: nearly all actives have a fitted effect of over 55% in size
# Conditions: chicken DT40 Tdp1-/-;hTDP1 cells + 20 nM CPT, ATP luminescence, 48 h; series mostly up to 46.2 µM; activity change, negative = growth inhibition: at the top concentration
# Excerpt: Human tyrosyl-DNA phosphodiesterase 1 (TDP1) is a novel repair gene, and we propose to use it as a new target for anticancer drug development. TDP1 is not an essential protein, but under treatment with topoisomerase I poison (camptothecin: CPT), TDP1 works as a critical factor for cell survival. To directly identify novel TDP1 inhibitors active in a cellular environment, we have knocked-out the Tdp1 gene in chicken DT40 cells (Tdp1-/-) and generated a complemented counterpart cells that contains a stable transfection of the human TDP1 gene (Tdp1-/-;hTDP1 cells). For the primary screen, Tdp1-/-;hTDP1 cells will be exposed to small molecules in the presence or absence of CPT, and their growth kinetics will be evaluated after 48 hours by measuring ATP activity. […] The hit compounds will then be evaluated in the presence or absence of CPT using Tdp1-/- cells. […] In tertiary assays, biochemical gel-based assays will be used to assess whether the hit compounds specifically target TDP1. To this end, we have screened this cell line against the MLSMR in two primary screens. In one screen we add CPT and in the other we screen in the absence of CPT; this AID represents the screen where CPT was present. NIH Chemical Genomics Center [NCGC] NIH Molecular Libraries Probe Centers Network [MLPCN] MLPCN Grant: MH095538 Assay Submitter (PI): Yves Pommier, NCI
# DT40-hTDP1 cells with 20 nM Camptothecin (add 20 microL of 1 mM CPT stock in 1 L of cell culture medium) were dispensed at 400 cells/5microL/well in tissue culture treated 1536-well white wall/solid bottom assay plates (Greiner Bio-One North America, NC, U.S.A.) using a Multidrop Combi 8 channel dispenser (Thermo Fisher, Waltham, MA, USA). 23 nL compounds and controls were transferred using the pin tool (Kalypsys, San Diego, CA, USA) to the assay plates. The assay plates were then incubated at 37 masculineC for a minimum 48 hr. Three microL of Cell Titer Glo solution was added to the plates and incubated at RT in dark for 30 min. Luminescence was read using ViewLux (Perkin Elmer) with 1 sec exposure slow speed, high gain and 2x binning.
# % is scaled to controls: 0 for no effect and ±100 for the full control effect; potency is read from the fitted curve at half-maximal effect.
SMILES,Potency,"activity change, negative = growth inhibition"
CCN(CC)C(=O)Oc1ccc(NC(=O)N2CCOCC2)cc1,–,-13%
COc1cc(Cl)ccc1Nc1ncc(C(=O)N2CCN(c3ccccc3OC)CC2)c2ccccc12,14.6 µM (active),–
CN1CCN(C(=O)O[C@@H]2c3nccnc3C(=O)N2c2ccc(Cl)cn2)CC1,inactive,–
CCc1ccccc1NC(=O)c1sc2nc3c(cc2c1N)CN(Cc1ccccc1)CC3,7.31 µM (active),–
CCCCC(=O)N/N=C/c1c(O)n(CC)c(=S)n(CC)c1=O,18.4 µM (active),–
C=CCN1C(=O)NC(=O)/C(=C/c2ccc(OCC(=O)Nc3ccc(C)cc3)cc2)C1=O,–,1.34%
O=C1NC(=O)C(CCc2ccccn2)(Cc2cccc(Cl)c2Cl)C(=O)N1c1ccc(Br)cc1 (stereo not drawn),–,-15%
O=C(N/N=C/c1c(O)n(C2CC2)c(=S)[nH]c1=O)c1ccccc1,–,-2.43%
CCOc1cccc(=NC2CCCCC2)c2c(C)[nH]c(C)c12,5.8 µM (active),–
COc1ccc(CNC(=O)c2cc3c(-c4ccccc4F)nn(C)c3s2)c(OC)c1,4.11 µM (active),–
O=C(OCCN1CCOCC1)C1(c2ccccc2)CCCC1,–,7.49%
COc1cccc(OC)c1C(=O)NC(=S)N1C[C@H]2C[C@H](C1)c1cccc(=O)n1C2,–,29.1%
CCCCCCN=C(CC)c1c(O)n(CCCC)c(=O)[nH]c1=O,14.6 µM (active),–
NC(=O)Nc1cccc(C(F)(F)F)c1,–,-5.71%
CC(=NCC1CCCO1)c1c(O)n(-c2ccccc2)c(=O)[nH]c1=O (stereo not drawn),–,-10.4%
Cn1c(O)c(C=NCCN2CCNCC2)c(=O)n(C)c1=O,–,-0.667%
c1csc(CN2CC3(CCNCC3)C2)n1,–,-12.3%
O=c1oc2ccccc2c(O)c1C(c1ccccc1O)c1c(O)c2ccccc2oc1=O,–,8.57% [at 9.04 µM]
CCN1CC2C3CCC(C)(O3)C2C1 (stereo not drawn),–,3.51%
O=c1[nH]c(=O)n(CCc2ccccc2)c(O)c1/C=N/N1CCOCC1,–,16.1%
COC1=C[C@]23CCCN2CCc2cc4c(cc2[C@@H]3[C@@H]1O)OCO4,–,-3.38% [at 9.04 µM]
CN(C)C(=O)Oc1ccc2c(c1)O/C(=C\c1ccccc1)C2=O,–,-6.72%
NCCc1ccc(S(=O)(=O)F)cc1,–,-19.2%
CN1CCC(OC(=O)c2cccc(F)c2)CC1,–,-5.62%
O=c1[nH]c(=O)n(-c2ccc(F)cc2)c(O)c1C=NCCN1CCCCC1,–,11.7%

SMILES,Potency,"activity change, negative = growth inhibition"
CCOC(=O)[C@]12Cc3ccccc3[C@H]1N(C1CCCCC1)C(=O)c1cc(OC)ccc12,2.91 µM (active),–
O=C(Nc1ccc(Cl)cc1C(=O)c1ccccc1)c1cc(Cl)cc(Cl)c1,–,-9.22%
O=c1[nH]c(=O)n(CCc2ccc(F)cc2)c(O)c1/C=N/N1CCCCC1,–,3.95%
Cc1cc(OCc2cc(C(=O)O)oc2C)c2c3c(c(=O)oc2c1)CCCC3,–,-16%
CC(=O)Nc1cc(-c2cccc(CO)c2)cn2c(-c3cccc(C(F)(F)F)c3)cnc12,11.6 µM (active),–
CC(=O)OC1C2CCC3C1(CC(O)[C@@]1(O)[C@@H](CC(O)C1(C)C)[C@]3(C)O)C[C@@]2(C)O (stereo partly drawn),–,7.13%
COc1ccc2[nH]c3c(c2c1)CCN[C@H]3C,–,5.04%
CC[N+](CC)(CC)CCCCCCCCCC[N+](CC)(CC)CC,–,8.35%
Cc1ccc2c(c1)C1CN(C)CCC1N2C(=O)Cn1nnc(-c2ccccc2F)n1 (stereo not drawn),–,7.4%
COc1cc(C2c3cc4c(cc3C(O)C3COC(=O)C23)OCO4)cc(OC)c1OC (stereo not drawn),44.7 nM (active) and 13 nM (active),–
O=C1CC(=O)N(Cc2ccccc2)C(=O)N1CCCCCCN1C(=O)CC(=O)N(Cc2ccccc2)C1=O,–,20.6%
CCCC(C)n1[nH]c(=O)c2c1NC(=O)CSC2c1ccc(OC)c(OC)c1 (stereo not drawn),–,-9.47%
CC12CN3CC(C)(CN(C1)C3c1cccs1)C2 (stereo not drawn),–,-8.6%
CC[C@H]1CN2CCc3cc(OC)c(OC)cc3[C@@H]2C[C@@H]1C[C@H]1NCCc2cc(OC)c(OC)cc21,188 nM (active) and 146 nM (active),–
CC1N=C(N)OC1c1ccccc1 (stereo not drawn),inactive,–
N#Cc1c(Cl)c(Cl)c(Cl)c(C#N)c1Cl,178 nM (active) and 651 nM (active),–
O=C1C2(Cl)C3(Cl)C4(Cl)C(Cl)(Cl)C5(Cl)C3(Cl)C1(Cl)C5(Cl)C24Cl (stereo not drawn),18.4 µM (active),–
O=C1NC(=O)N(Cc2ccco2)C(=O)/C1=C\c1ccc(-c2ccc(F)cc2)o1,20.6 µM (active),–
CC(=O)N1CN2CN(C(C)=O)CC(C(=O)c3ccc(Br)cc3)(C2)C1,–,11.5%
COC(=O)C1=C(c2cc3ccccc3s2)C[C@@H]2CC[C@H]1N2C(=O)NC(C)C,23.1 µM (active),–
CC(C)(c1ccc(OC[C@@H]2CO2)cc1)c1ccc(OC[C@H]2CO2)cc1,10.6 µM (active),–
Cc1ccc(OC(=O)N(C)C[C@@H]2OCc3cnnn3CCCC(=O)N([C@H](C)CO)C[C@@H]2C)cc1,–,1.63%
COc1ccccc1N=Nc1c(O)[nH]c(=S)[nH]c1=O,–,-16.3%
CCCCn1c(O)c(C(CC)=NCc2ccco2)c(=O)[nH]c1=O,–,-6.03%
COc1ccccc1C1=NCc2nnc(CSC)n2-c2ccc(Cl)cc21,–,10.2%

SMILES,Potency,"activity change, negative = growth inhibition"
CNC(=O)O/N=C(\N)Cc1csc2ccccc12,–,-3.18%
CC1C(=O)OC2CCN3CC=C(COC(=O)C(C)(O)C1(C)O)C23 (stereo not drawn),5.8 µM (active),–
Cc1cccc2c3c(ccc12)C1=C(C(=O)C3=O)C(C)CO1 (stereo not drawn),4.11 µM (active),–
O=C(COC(=O)c1ccccc1)Nc1ccc(Cl)cc1C(=O)c1ccccc1,–,-11%
CC(C)n1c(=O)c(C=Nc2ccc(Br)cc2)c(O)n(Cc2ccco2)c1=O,–,-10.9%
CC1=CC(=Cc2sc3ccccc3[n+]2C)C=C(C)O1,0.164 µM (active),–
CCCCCn1c(=O)c(C(=O)NCc2ccccn2)c(O)c2ccccc21,20.6 µM (active),–
CC(=O)N(C1=NCCCS1)c1ccccc1F,–,-4.78%
COC(=O)[C@@H]1C(OC(=O)c2ccccc2)CC2CCC1N2C (stereo partly drawn),–,-19.5%
c1ccc(N2Cc3ccccc3-n3nncc3C2)nc1,–,-11.6%
C[C@@]1([C@@H](NP(=O)(c2ccccc2)c2ccccc2)c2ccccc2)C[C@H]1CCO,9.2 µM (active),–
N=c1ccccn1Cc1ccccc1,inactive,–
CSc1nc2ccc(C)cc2c(=O)n1-c1cccnc1,–,-17.6%
COc1ccc(-c2nc(CS(=O)CC(=O)N3CCC4(CC3)OCCO4)c(C)o2)cc1 (stereo not drawn),–,-11.2%
CN1CC[C@H](c2c(O)cc(O)c3c(=O)cc(-c4ccccc4Cl)oc23)[C@H](O)C1,0.0944 µM (active),–
COCCCNC(=O)CC1C[C@H](C(=O)N2CCCCC2)[C@@]2(CCc3ccccc3)c3[nH]c4ccccc4c3CCN2C1=O (stereo partly drawn),23.1 µM (active),–
CO[C@@H]1C[C@@H](C[C@H]2CC[C@H](C)[C@@H]([C@@H](C)C(=O)O)O2)O[C@]2(O[C@](C)([C@H]3CC[C@@](C)(C4OC([C@H]5O[C@@](O)(CO)[C@H](C)C[C@@H]5C)C[C@@H]4C)O3)C[C@H]2C)[C@@H]1C (stereo partly drawn),0.588 µM (active),–
O=C(COC(=O)Cc1ccccc1)Nc1ccc(F)cc1,–,38.9%
O=C(CCCn1c(=O)[nH]c2cc(Cl)ccc2c1=O)N1CCC2(CC1)OCCO2,–,-18.1%
CC(=O)c1c(O)n(C2CCCCCC2)c(=O)[nH]c1=O,18.4 µM (active),–
CN1CCN(Cc2ccc(OC(F)(F)F)cc2)CC1,–,0.372%
COc1cc(C[C@H](C)N)c(OC)cc1Br,–,-28.4% [at 92.5 µM]
CC1=C2C(=O)C3C(CC=C4CC(OC5OC(O)C(O)C(O)C5CO)CCC43C)C2CCC12OC1CC(C)CNC1C2C (stereo not drawn),–,2.43%
CN(C)c1nc(N(C)C)nc(N(C#N)CCCl)n1,–,-12.5%
Cc1cc2n(n1)C(c1cc(C(C)(C)C)c(O)cc1O)Nc1ccccc1-2 (stereo not drawn),14.6 µM (active),–

SMILES,Potency,"activity change, negative = growth inhibition"
O=C(CCN1CCCCC1)NCC(=O)Nc1ccc(Br)cc1C(=O)c1ccccc1,18.4 µM (active),–
O=c1c2ccccc2nc(CBr)n1-c1ccc(Cl)cc1,–,-28.4%
c1ccc(C(CN2CCCCC2)c2ccccc2)cc1,–,-0.305%
COC(=O)C[C@H]1CC[C@H]2NC[C@@H](O)COC[C@@H]2O1,inactive,–
CC1CNCCN1c1ccc(Cl)cc1 (stereo not drawn),–,-17.2%
CNP1(NC)=Nc2nn(-c3ccccc3)c(N)c2C(c2ccccc2)=N1,–,-13.9%
O=c1[nH]c(=S)n(C2CC2)c(O)c1/C=N/N1CCOCC1,–,2.09%
CC/C(=N\NC(=O)c1ccccc1O)c1c(O)n(Cc2ccccc2)c(=O)[nH]c1=O,–,-27.5%
OC1/C(=C/c2ccc(C(F)(F)F)cc2)N2CCC1CC2 (stereo not drawn),–,-15%
CC(C)N(CC#CCC1(O)c2ccccc2-c2ccccc21)C(C)C,–,-13.8%
CC(=C1C(=O)c2ccccc2C1=O)N1CCN(CCN=Cc2c(O)n(C)c(=O)n(C)c2=O)CC1,–,-15%
O=C(COc1ccc2ccccc2c1)N1CCN(Cc2ccncc2)CC1,–,-27.5%
Cc1ccc(NC(=O)CN(C)CC(=O)Nc2cccc(F)c2)cc1[N+](=O)[O-],1.84 µM (active),–
Cc1ccc(-n2c(O)c(C=NCC3CCCO3)c(=O)[nH]c2=O)c(C)c1 (stereo not drawn),–,-8.29%
CC1C2Cn3c(nc4ccccc43)C1N(C)O2 (stereo not drawn),–,-1.39%
COc1ccccc1NC(=O)N1C[C@@H]2C[C@@H](C1)c1cccc(=O)n1C2,–,1.17%
Fc1ccc(N2CCN(Cc3ccc4c(c3)OCO4)CC2)cc1,–,-24.2%
C=CCN1C(=O)C2(C(C(=O)OCC)=C(N)Oc3c2c(=O)oc2ccccc32)c2ccccc21 (stereo not drawn),–,-19.5%
COC12CC[C@@]3(C[C@@H]1C(C)(O)C(C)(C)C)[C@H]1Cc4ccc(O)c5c4[C@@]3(CCN1CC1CC1)[C@H]2O5 (stereo partly drawn),24.1 µM (active),–
c1ccc(CC2CCCCN2)cc1 (stereo not drawn),–,12.3%
CN(C(=O)CSc1nc2ccc(NC(=O)COc3ccccc3)cc2s1)c1ccccc1,25.9 µM (active),–
CCOC(=O)C(O)(c1ccc(NC(=O)c2ccco2)c(OC)c1)C(F)(F)F (stereo not drawn),–,-27.8%
Cc1cc(-c2ccc(N)c(C)c2)ccc1N,–,-21.4%
